The values below come from PubChem BioAssay AID1962 (The Scripps Research Institute Molecular Screening Center, 2009).

Out of some 300,000 compounds screened, about 2,500 (0.83%) were called active. This excerpt belongs to a sample that is enriched for actives. Values without a mark were called inactive.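 The calls were made as follows: active = inhibition above the mean of all tested compounds plus 3 SD, set per screening campaign (cut at about 24% in these data); inactive = the rest.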

For this assay, the system named is tRNA 2'-phosphotransferase TPT1 (Candida albicans SC5314). In words: tRNA 2'-phosphotransferase blockers, C. albicans – biochemical, fluorescence polarization, primary screen (AID 1962).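 Also: plate controls were DMSO alone for no effect and ferristatin control at 100 nM for full effect.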 The following applies: recombinant caTPT1, FP RNA substrate dephosphorylation; at 5 µM; stronger effect = higher value.
For `Cc1nc(-c2ccc(Cl)cc2)sc1C1(C)CC(c2ccccc2F)=NO1` (stereo unspecified), the inhibition is 1.26%.
With `CCSC(C)CC1C/C(=N/O)c2c(C)noc2C1` (stereo unspecified) the figure was -7.78%.
With `COc1cccc(/C=C(/CC(=O)Nc2ccc(N3CCOCC3)cc2)c2nc3ccccc3s2)c1` the figure was 9.31%; with `CC(C)(C)C1C/C(=C/c2ccco2)C(=O)/C(=C/c2ccco2)C1` (stereo unspecified), 71.8% (active); with `COCCN(C(=O)c1ccccc1F)c1c(N)n(Cc2ccccc2)c(=O)[nH]c1=O`, 1.87%.
With `COC(=O)C1(S(=O)(=O)C2(C(=O)OC)CCCC2)CCCC1` the figure was -0.48%; with `O=C(NC(Cc1ccc(O)cc1)C(=O)O)/C(=C/c1ccccc1)NC(=O)c1ccccc1` (stereo unspecified), -2.71%; with `Cc1ccc(Sc2ccncc2S(N)(=O)=O)cc1`, 0.2%.
In the case of `N#C/C(=C/c1ccc(N2CCCCC2)o1)C(=O)NCCc1c[nH]c2ccccc12`, the inhibition is 178% (active).
With `CCOc1ccc(Oc2nc(C)cc(OC)n2)nn1` the figure was -1.74%; with `CC(=O)c1sc(N/N=C/c2ccc(C(C)C)cc2)nc1C`, 23%.
With `O=C(CNC(=O)c1ccc(F)cc1)c1ccccc1` the figure was 5.07%.
With `OCC[C@H]1C[C@@H](O)[C@H](O)[C@@]2(OCCc3ccccc32)O1` the figure was 0.6%; with `CCCCN(CC)C(=O)C1CCCN(S(=O)(=O)c2cccc3nsnc23)C1` (stereo unspecified), -2.13%.
Consider `Cc1cccc(COc2ccccc2/C=N/Nc2ccc([N+](=O)[O-])cc2)c1`, for which the inhibition was 92.1% (active).
With `O=C(NCCCCCCNC(=O)NCc1ccco1)NCc1ccco1` the figure was -3.7%; with `Cc1ccccc1OC/C(O)=C(\C#N)c1nc2ccccc2[nH]1`, 2.58%.
Under `C#CCOCCOCCOCCNc1nc(N2CCN(C(=O)CCCCCCCCCCNC(=O)Cn3cc(CCCCCN)nn3)CC2)nc(N2CCN(C(=O)CCCCCCCCCCNC(=O)[C@H](CO)n3cc(CCCSC)nn3)CC2)n1` stands -0.6%.
With `CC1CCN(C(=O)c2ccc3c(c2)NC(=O)CN3)CC1` the figure was 147% (active); with `O=[N+]([O-])c1ccc(N2CCN(c3ccc(O)cc3)CC2)c(Cl)c1`, 1.48%; with `O=C(Nc1ccccc1Cl)/C(Cl)=C(\Cl)S(=O)c1ccccc1` (stereo unspecified), -2.57%.
Take `COc1ccc(C2=NN(C(C)=O)C(c3ccccc3)C2)cc1` (stereo unspecified): the inhibition was -4.9%.
With `COc1cc(/C=N/Nc2nc3ccccc3s2)ccc1O` the figure was -1.42%; with `Nc1nonc1-n1nnc(C(=O)N/N=C/c2cc(Br)ccc2O)c1CSC1=NCCS1`, 24.7% (active).
With `COc1ccc(Nc2ccc([N+](=O)[O-])cn2)cn1` the figure was -14.7%.
Take `Cn1cccc1/C=C1\SC(=O)N(CC(=O)Nc2ccc(F)cc2)C1=O`: the inhibition is 1.77%.
Take `COc1ccc(CCN2C(=O)C(C)=C(C)C2=O)cc1OC`: the inhibition was 1.36%.
With `CN1/C(=C\C=C2\N=C(c3ccc(F)cc3)OC2=O)C(C)(C)c2ccccc21` the figure was 110% (active); with `Cc1cc(-c2ccc(S(=O)(=O)N3CCc4ccccc4C3)s2)on1`, -0.99%; with `COc1ccc(/C=N/NC(=O)c2cc(-c3cccc(C)c3)nc3ccccc23)cc1O`, -4.75%.
In the case of `N#C/C(=C(/O)COc1cccc2ccccc12)c1nc2ccccc2[nH]1`, the inhibition is 14.7%.
Regarding `O=C(N1CCOCC1)N1CCOCC1`, the inhibition was -4.04%.
In the case of `CC(C)(C)OC(=O)NNc1c2ccccc2nc2ccccc12`, the inhibition is -0.98%.
Consider `CC(=O)Nc1ccc(S(=O)(=O)N(C)c2nc3ccccc3nc2Cl)cc1`, for which the inhibition is -0.11%.
Under `CCOC(=O)c1c(NC(=O)NC(C)(C)C)sc2c1CCN(C)C2` stands 2.5%; under `CC(C)CCN1CCN=C1N(C)C`, 0.11%.
For `COc1ccc(CCOC(=O)CNC(=O)c2ccc(Cl)cc2Cl)cc1`, the inhibition is -0.14%.
Under `Cc1cccc[n+]1CC(=O)c1ccccc1` stands -3.95%; under `N#CC1=C(N)Oc2c(sc3ccccc23)C1c1ccco1` (stereo unspecified), 100% (active); under `O=C(c1cccc(F)c1)N1CCN(c2ccc([N+](=O)[O-])c(N3CCCCC3)c2)CC1`, -2.61%.
For `CCCCCCc1ccc(O)cc1O`, the inhibition is 2.21%.
With `CN(C)c1ccc(-n2cccc2/C=C2/SC(=Nc3ccc(F)cc3)NC2=O)cc1` the figure was 0.75%.
Under `CCNc1nc(NCC)nc(N/N=C/c2ccc(O)c(OC)c2)n1` stands -0.04%; under `OCC[C@H]1C[C@H](O)[C@@H](O)[C@]2(Cc3ccccc3CO2)O1`, 1.4%; under `O=S1(=O)CCO[C@H]2Cc3ccccc3[C@H]2N1Cc1ccccc1`, 3.47%.
With `CC(=O)n1c(C=Nc2ccccc2)c(O)c2ccccc21` the figure was 37.8% (active); with `COc1ccccc1C(=O)NNC(=O)CCN1C(=O)/C(=C\c2ccccc2)SC1=S`, -5.63%; with `Cc1nc2ccccc2nc1N/N=C/c1ccc(O)cc1O`, 1.81%.
In the case of `N#C/C(=C\c1ccc(N2CCOCC2)o1)C(=O)N1CCOCC1`, the inhibition is 153% (active).
With `Cc1ccc(N2CCN(C(=O)c3cccs3)CC2)c(C)c1` the figure was -2.58%.
Under `O=C(COC(=O)c1cnccn1)Nc1cccc2ccccc12` stands -2.21%; under `CC(C)(C)NC(=O)COC(=O)c1cc(Cl)ccc1[N+](=O)[O-]`, -0.54%; under `CCOc1ccc(/C=C2\SC(=S)N(NC(=O)c3ccncc3)C2=O)cc1OC`, 33.7% (active).
For the molecule `NC(=O)c1cc2ccccc2o/c1=N/NC(=O)c1cccc(F)c1`, the inhibition was -1.51%.
Under `O=C(C1CCCO1)N1CCN(C(=S)NC2CC2)CC1` (stereo unspecified) stands -3.35%.
Regarding `COc1cc(/C=C(\C#N)c2nc3c(s2)CC(C)CC3)ccc1O` (stereo unspecified), the inhibition is 128% (active).
Under `CCn1c(-c2cc(OC)ccc2OC)csc1=Nc1c(C)n(C)n(-c2ccccc2)c1=O` stands -1.13%; under `O=C1Nc2ccccc2/C1=C/c1ccnc2ccccc12`, -1.13%; under `NC(=O)c1c(Nc2nc3c(F)cccc3s2)sc2c1CCCC2`, 85.5% (active).
`CC(=O)Nc1cccc(Oc2cc(C#N)c(C#N)cc2N2CCOCC2)c1`: the inhibition is -0.51%.
Under `Cc1cccc(NC(=O)c2ccc(COc3ccccc3[N+](=O)[O-])o2)n1` stands 31.1% (active); under `N#C/C(=C\c1ccc(-c2cccc([N+](=O)[O-])c2)o1)C(=O)NCCN1CCOCC1`, 0.6%; under `Cc1cc(C)nc(NNC2=CC(=O)CC(C)(C)C2)n1`, -0.26%.
With `Cc1ccn2c(c1)nc(=O)c1cc(S(=O)(=O)N3CCC(C)CC3)ccc12` the figure was 0.45%; with `COc1cccc(OC)c1C(=O)Nc1sc2c(c1C(N)=O)CCCC2`, -0.1%.
On to `CN(C)CCCn1c(N)c(C#N)c2nc(C#N)c(C#N)nc21`, for which the inhibition was 75.1% (active).
On to `C[n+]1ccc(/C=C/c2c[nH]c3ccccc23)cc1`, for which the inhibition was 56% (active).
On to `O=C(c1cc(-c2ccc(F)cc2)on1)N1CCN(c2ccc(F)cc2)CC1`, for which the inhibition was -5.93%.
Consider `O=[N+]([O-])c1ccc(N=Cc2c(O)ccc3ccccc23)cc1`, for which the inhibition is 3.33%.
As for `S=C(NC1CCCCC1)NN1CCOCC1`, the inhibition was -1.16%.
With `CCOC(=O)c1cc(NC(=O)c2cccnc2)ccn1` the figure was -2.33%.
